# DAX1 inh-1 – DAX1 (NR0B1) inhibitors on StAR promoter, primary screen, cell-based, luminescence, SF-1 (NR5A1), full-length DAX-1. 1.1% of 370,000 active. HEK293T StAR-luciferase reporter, SF-1/DAX-1 repression relief. AID 652010, 2013. inhibition, % at 6.8 µM;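 active means inhibition above the mean over all tested compounds plus 3 SD, cut at about 3.6% in these data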;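 further: 0% = DAX-1 cells with DMSO and 100% = cells lacking DAX-1 with DMSO; higher inhibition means more luminescence from relief of DAX-1 repression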
# hgDAF-12 ag – H. glycines DAF-12 receptor agonists, primary screen, cell-based, luminescence, HEK293, GAL4 fusion, UAS-luciferase; Nuclear hormone receptor DAF-12 (Heterodera glycines), GAL4 fusion; HEK293 GAL4-hgDAF12 UAS-luciferase reporter, agonist luminescence; normalized to butyrate control; activation, % at 6.8 µM; 1.8% of 370,000 active; AID 687014, 2013;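 active means activation above a cutoff set at the mean of all screened compounds plus 3 SD, cut at about 10% in these data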;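 further: 0% = DMSO wells and 100% = sodium butyrate wells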
# ssDAF-12 act – S. stercoralis DAF-12 nuclear receptor activators, primary screen, cell-based, luminescence, HEK293, GRIP1 co-expression, lit1-tk-luc; AID 652126, 2013; Nuclear hormone receptor DAF-12 (Strongyloides stercoralis); HEK293 ssDAF-12/GRIP1 lit1-tk-luc reporter; % of 3 µM dafachronic acid response; 1% of 370,000 active; activation, % at 6.8 µM;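 active means activation above the mean over all tested compounds plus 3 SD, cut at about 0.9% in these data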;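 further: 0% = DMSO-only wells and 100% = 3 µM delta7-dafachronic acid wells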
# DAX1 inh-2 – DAX1 (NR0B1) inhibitors, primary screen, cell-based, HEK293, Gal4-DAX1, luciferase luminescence. 0.99% of 340,000 active. Nuclear receptor subfamily 0 group B member 1 (Homo sapiens), P51843. HEK293 Gal4-DAX1 luciferase reporter. inhibition, % at 6.75 µM;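 active means inhibition above the mean over all tested compounds plus 3 SD, cut at about 4.2% in these data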;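 further: 0% = DAX1-transfected cells with DMSO and 100% = empty-vector control cells with DMSO; inhibition shows as a rise in luminescence from relieved DAX1 repression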
# Target sequence (P51843 207-470 limits assumed): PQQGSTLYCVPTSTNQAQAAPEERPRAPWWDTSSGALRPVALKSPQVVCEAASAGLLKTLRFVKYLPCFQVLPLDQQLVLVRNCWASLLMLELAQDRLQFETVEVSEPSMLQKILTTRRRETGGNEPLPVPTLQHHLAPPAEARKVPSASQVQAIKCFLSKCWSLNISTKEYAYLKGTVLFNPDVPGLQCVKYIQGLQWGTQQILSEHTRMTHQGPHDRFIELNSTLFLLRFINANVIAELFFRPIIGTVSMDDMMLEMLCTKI
# hcDAF12 agonist – H. contortus DAF-12 nuclear receptor activators, primary screen, cell-based, luminescence, HEK293, lit1-tk-luc reporter; HEK293 hcDAF-12 lit1-tk-luc reporter; 0% DMSO, 100% Δ7-dafachronic acid; activation, % at 6.8 µM; 1.4% of 370,000 active;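 active means activation above the mean of all tested compounds plus 3 SD, cut at about 5.5% in these data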;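 further: 100% = response to 3 µM Δ7-dafachronic acid high control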
# An asterisk follows results filed as active; / = no result given. A selection: hits, their analogues and other compounds. The true share with any hit is near 4.1%.
SMILES,DAX1 inh-1,hgDAF-12 ag,ssDAF-12 act,DAX1 inh-2,hcDAF12 agonist
CS(=O)(=O)Cc1ccc(C(=O)N(CCc2ccccc2)Cc2ccccc2)cc1,-1,1,0,0,-2
CCc1ccc(-c2nc(SCC(=O)NC3CCS(=O)(=O)C3)n[nH]2)cc1 (centres undefined),3.6*,0,0,3,1
O=C(Nc1sc2c(c1C(=O)O)CCCCC2)c1cccs1,3,10,1.0*,2,4
Cc1ccc(NC(=O)CCCCCNS(=O)(=O)c2ccc(C)cc2)cc1,1,-1,1.1*,1,2
O=C(COc1ccc(CO)cc1Cl)Nc1ccc(F)cc1,3,11*,1,0,5
COc1cc(/C=N/NC(=O)c2ccccn2)ccc1OC(=O)c1cccs1,3,10,-1,1,2
CCOc1ccc(N(CC(=O)Nc2c(C)n(C)n(-c3ccccc3)c2=O)S(=O)(=O)c2ccc3c(c2)N(C(=O)C2CCC2)CC3)cc1,0,2,-2,/,-2
Cc1cc(C)n2nc(C(=O)NCc3ccccc3)cc2n1,0,2,-2,1,-1
Cc1ccc(OC(=O)COc2ccccc2C)c(-n2nc3ccccc3n2)c1,3,10,0,1,6.2*
O=C(NNc1nc2c(F)cc(F)cc2s1)C1=COCCO1,0,6,-1,5.6*,0
COC(=O)c1c(C)[nH]c(C=O)c1-c1ccccc1,0,0,-1,/,0
CCN(CC)C(=O)CSc1ncnc2c(-c3cccs3)nsc12,1,2,0.9*,1,2
Cc1cc(NC(=O)c2ccc(Br)cc2)nc(C)n1,0,0,-1,-1,0
CCC(C)c1ccc(S(=O)(=O)N2CCN(C(=O)CN3C(=O)NC(C)(C4CC4)C3=O)CC2)cc1 (centres undefined),1,-2,-1,1,0
CCOC(=O)Cn1cc(CN2C(C(=O)OC)CN(Cc3ccc(C)cc3)CCS2(=O)=O)nn1 (centres undefined),0,-3,-1,/,2
Clc1cccc(N/N=C/c2ccc(N3CCOCC3)cc2)c1,1,2,-1,1,2
Cc1cc(=O)[nH]c(SCC(=O)NCCC2=CCCCC2)n1,0,-2,-1,4.9*,-1
COc1ccc(Cc2nnc(SCC(=O)Nc3nc(C)cs3)o2)cc1,0,0,1.0*,1,-1
CCNS(=O)(=O)c1ccc(CCC(=O)N2CCCC2)cc1,-1,-1,-1,5.1*,-2
O=C1CC(c2ccc3c(c2)OCO3)N=C2N(Cc3ccc4c(c3)OCO4)C/C(=C/c3ccccc3)N12 (centres undefined),/,-1,-2,/,-2
O=C(Nc1cccc2ccccc12)ON=C1CCCCC1,0,-1,1.0*,/,2
N/C(=N\OC(=O)Cc1ccccc1[N+](=O)[O-])c1ccccn1,0,0,-2,0,0
c1ccc(Cn2ccc3ccc(-c4ccc5ccn(Cc6cccc(Oc7ccccc7)c6)c5c4)cc32)cc1,0,0,-1,/,0
COc1ccc(NC(=O)N/C=C/c2ccccc2)cc1,2,12*,-1,4,1
Oc1[nH]c2ccccc2c1N=Nc1ccccn1,2,9,1,2,3
CC1CCCCC1NC(=O)CC1Oc2ccccc2NC1=O (centres undefined),0,5,0,2,0
COc1ccccc1Cc1c(-c2ccco2)nc2ccc(C)cn12,1,5,0,/,1
Cc1cc(NC(=O)c2ccc(Cl)cc2Cl)no1,3,12*,0,6.7*,5
Cn1cccc1C(=O)NC(=O)CSc1nc2ccccc2s1,1,4,1.0*,0,4
CCn1c(/C=C/c2cc[n+](C)cc2)nc2ccccc21,0,2,-1,4.2*,2

# High-throughput results (PubChem BioAssay)
